Our source for the outcome and AC50 values is PubChem BioAssay (EPA / NIEHS).

Each structure is given as a SMILES string. The source made the active and inactive calls. The calls were made as follows: active = hit-call score of the fitted dose curve at least 0.9, where 1 is the maximum; inactive = score below 0.9.

Assay [1] can be described thus: ATG_CRE_CIS: Attagene CIS-FACTORIAL HepG2 Assay for human cAMP Responsive Element (CRE) binding protein 3 (AID 2282926). The settings on record: HepG2 CRE cis-reporter, Attagene multiplexed mRNA; actives raise or lower the signal. In outline:
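Capillary electrophoresis of 6-FAM-labelled, HpaI-digested PCR products quantified reporter transcripts. These came from HepG2 transiently transfected with cis-element reporters and exposed to test chemicals for 24 hours, with DMSO defining baseline activity.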

Assay [2] addresses CCAAT/enhancer-binding protein beta (Homo sapiens) (UniProt P17676). Description: ATG_C_EBP_CIS: Attagene CIS-FACTORIAL HepG2 Assay for human CCAAT/Enhancer Binding Protein (C/EBP) beta (AID 2282927). The settings on record: HepG2 Attagene cis-factorial transcription factor reporter; actives raise or lower the signal. In a few lines: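 HepG2 transiently transfected with multiplexed reporter units under cis-regulatory promoters reporting endogenous C/EBPb activity. After 24 h exposure, reporter mRNA assayed by RT-PCR, fluorescent labelling, HpaI digestion and capillary electrophoresis; bidirectional fitting versus DMSO.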

Assay [3] in a line: ATG_CMV_CIS: Attagene CIS-FACTORIAL HepG2 Assay for human CMV (Internal Marker) (AID 2282928).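 Also: endpoint acts as a background internal control marker rather than a target.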 The settings on record: HepG2 CMV promoter reporter, transcription factor profiling; actives raise or lower the signal. In outline: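 24 h chemical treatment, HepG2 with transient multi-reporter transfection; RNA → oligo(dT) RT → PCR → 6-FAM extension → HpaI digest → CE fluorescence. Bidirectional fit, DMSO negative control.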

Assay [4] in a line: ATG_DR4_LXR_CIS: Attagene CIS-FACTORIAL HepG2 Assay for human Liver X Receptor (LXR), DR4 submotif (AID 2282929). The settings on record: HepG2 Attagene DR4 cis-reporter, mRNA transcription; actives raise or lower the signal. In a few lines:
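Transiently transfected HepG2 liver cells; cis-regulated reporters; 24 h dosing. RT-PCR plus CE read-out of reporter mRNA. DMSO baseline, bidirectional curve fitting.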

Assay [5] deals with Aryl hydrocarbon receptor (Homo sapiens) (UniProt P35869). Kind of assay: ATG_Ahr_CIS: Attagene CIS-FACTORIAL HepG2 Assay for human Aryl Hydrocarbon Receptor (Ahr) (AID 2282930). The conditions noted are these: HepG2 AhR cis-factorial reporter transcription; actives raise or lower the signal. In a few lines:
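HepG2 cells transiently transfected with cis-element-driven multiplexed reporter units; endogenous AhR activity read as reporter mRNA 24 h after dosing, via RT-PCR, 6-FAM labelling, HpaI digestion and capillary electrophoresis. Bidirectional fit relative to DMSO.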

The nature of assay [6]: ATG_BRE_CIS: Attagene CIS-FACTORIAL HepG2 Assay for human Bone Morphogenetic Protein (BMP) Response Element (BRE) (AID 2282933). The settings on record: HepG2 BMP response element reporter, Attagene transcription factor profiling; actives raise or lower the signal. In outline:
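Endogenous transcription factor activity at a BMP response element was monitored in transfected HepG2 cells 24 h after dosing. Fluorescent RT-PCR products were resolved by capillary electrophoresis, and activity was fitted in both directions versus DMSO.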

Assay [7] addresses Transcription factor E2F1 (Homo sapiens) (UniProt Q01094). Kind of assay: ATG_E2F_CIS: Attagene CIS-FACTORIAL HepG2 Assay for human E2F Transcription Factor 1 (AID 2282935). The conditions noted are these: HepG2 Attagene cis-reporter, E2F reporter RNA transcripts; actives raise or lower the signal. In a few lines: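 Transient MRTU transfection of HepG2; 24 h compound exposure; RNA → oligo(dT) RT → PCR → FAM label → HpaI cut → CE fluorescence. Gain/loss of signal fit against DMSO.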

Assay [8] in a line: ATG_E_Box_CIS: Attagene CIS-FACTORIAL HepG2 Assay for human Enhancer Box (E-box) (AID 2282936). The settings on record: HepG2 E-box cis-reporter transcription, actives raise or lower the signal. In outline: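 Transiently transfected HepG2, endogenous TF-driven reporters, 24 h dosing. Readout: RT-PCR plus capillary electrophoresis of fluorescent reporter fragments. Gain or loss of signal fitted bidirectionally against DMSO baseline.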

A short description of assay [9]: ATG_M_61_CIS: Attagene CIS-FACTORIAL HepG2 Assay for M61 Transcription Factor (Internal Marker) (AID 2282937). The conditions noted are these: HepG2 Attagene CIS-FACTORIAL M61 internal marker reporter; actives raise or lower the signal. In outline: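 Multiplexed reporter mRNA assay, HepG2 human hepatoma cells, 24 h treatment. Signal: FAM-labelled, HpaI-digested RT-PCR fragments by CE. Fit: bidirectional, baseline DMSO.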

A short description of assay [10]: ATG_EGR_CIS: Attagene CIS-FACTORIAL HepG2 Assay for human Early Growth Response 1 (EGR1) (AID 2282938). The settings on record: HepG2 Attagene CIS-FACTORIAL EGR reporter mRNA; actives raise or lower the signal. In outline: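 Multiplexed cis-reporter system in human hepatoma HepG2 cells, transiently transfected. Cells are dosed for 24 h; reporter transcripts are amplified, fluorescently tagged and sized by capillary electrophoresis, with DMSO as negative control.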

Assay [11] in a line: ATG_M_19_CIS: Attagene CIS-FACTORIAL HepG2 Assay for M19 Transcription Factor (Internal Marker) (AID 2282939). The conditions noted are these: HepG2 Attagene CIS-FACTORIAL M19 internal marker reporter; actives raise or lower the signal. In a few lines:
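Background-control endpoint from a multiplexed HepG2 reporter panel. Cells carrying cis-regulated reporter constructs are treated 24 h, then reporter transcripts are amplified, fluorescently labelled and sized by capillary electrophoresis. DMSO defines baseline.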

A short description of assay [12]: ATG_Ets_CIS: Attagene CIS-FACTORIAL HepG2 Assay for human Erythroblast Transformation Specific (ETS) (AID 2282941). The conditions noted are these: HepG2 ETS cis-reporter transcription, actives raise or lower the signal. In a few lines: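 Cis-regulated reporter mRNA induction in HepG2 (transient transfection), 24 h exposure, RT-PCR plus capillary electrophoresis detection; DMSO serves as negative control and baseline.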

For assay [13], the target named is Hepatocyte nuclear factor 3-beta (Homo sapiens) (UniProt Q9Y261). Description: ATG_FoxA2_CIS: Attagene CIS-FACTORIAL HepG2 Assay for human Forkhead box A2 (FOXA2) (AID 2282942). The conditions noted are these: HepG2 cis-reporter transcription factor activity, 24 h; actives raise or lower the signal. In a few lines: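 Multiplexed cis-element reporter assay in transiently transfected HepG2. Twenty-four hours post-dosing, RNA was reverse-transcribed, amplified, FAM-labelled, HpaI-digested and separated by CE. Activity gain or loss relative to DMSO.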

Assay [14] is described as follows: ATG_FoxO_CIS: Attagene CIS-FACTORIAL HepG2 Assay for human Forkhead box O (FoxO) (AID 2282943). The settings on record: HepG2 Attagene cis-reporter, FoxO element, mRNA; actives raise or lower the signal. In outline: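 HepG2 cells transiently transfected with cis-element-driven reporter units report endogenous FoxO activity. After 24 h chemical exposure, reporter mRNA quantified by RT-PCR, fluorescent labeling, HpaI digestion and capillary electrophoresis; bidirectional fit versus DMSO.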

The nature of assay [15]: ATG_GATA_CIS: Attagene CIS-FACTORIAL HepG2 Assay for human GATA Binding Protein (AID 2282944). The conditions noted are these: HepG2 GATA cis-element reporter, Attagene multiplex mRNA; actives raise or lower the signal. In outline: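 Endogenous transcription factor activity was captured through cis-promoter-driven reporters in transfected HepG2 cells. After 24 h exposure, reporter transcripts were quantified by RT-PCR with fluorescent capillary electrophoresis, and responses fitted both directions against DMSO.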

The nature of assay [16]: ATG_GLI_CIS: Attagene CIS-FACTORIAL HepG2 Assay for human Zinc Finger Protein GLI1 (AID 2282945). The settings on record: HepG2, Attagene cis-factorial reporter mRNA, GLI element; actives raise or lower the signal. In outline: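 Transiently transfected HepG2 cells report endogenous transcription factor activity via cis-element-driven reporter units. After 24 h compound exposure, reporter mRNA was measured by RT-PCR with capillary electrophoresis; bidirectional fitting against DMSO baseline.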

Assay [17] is described as follows: ATG_AP_1_CIS: Attagene CIS-FACTORIAL HepG2 Assay for human Activator Protein 1 (AP-1) (AID 2282931). The settings on record: HepG2 Attagene cis-factorial AP-1 reporter mRNA; actives raise or lower the signal. In outline: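 We transfected HepG2 cells transiently with a set of cis-regulated reporter transcription units, dosed them for 24 h, and quantified reporter mRNA via RT-PCR and capillary electrophoresis, scoring gain or loss of signal relative to DMSO.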

A short description of assay [18]: ATG_AP_2_CIS: Attagene CIS-FACTORIAL HepG2 Assay for human Activator Protein 2 (AP-2) (AID 2282932). The conditions noted are these: HepG2 AP-2 cis-reporter, Attagene transcription factor profiling; actives raise or lower the signal. In a few lines:
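Read-out: fluorescent reporter mRNA via RT-PCR and capillary electrophoresis, 24 h post-dose in transiently transfected HepG2. Endogenous factors drive cis-promoter reporters; gain or loss of signal fitted bidirectionally against DMSO.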

Assay [19] concerns the target Retinoic acid receptor alpha (Homo sapiens) (UniProt P10276). Description: ATG_DR5_RAR_CIS: Attagene CIS-FACTORIAL HepG2 Assay for human Retinoic Acid Receptor Alpha (RARE), DR5 submotif (AID 2282934). The settings on record: HepG2 Attagene cis-factorial RARE DR5 reporter, mRNA; actives raise or lower the signal. In outline: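 HepG2 cells transiently transfected with multiplexed reporter units; DR5 cis-element drives reporter through endogenous transcription factors. After 24 h dosing, reporter mRNA quantified by RT-PCR, fluorescent labeling, HpaI digestion and capillary electrophoresis; bidirectional fitting versus DMSO.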

Sequence of Hepatocyte nuclear factor 3-beta (Homo sapiens) (Q9Y261 whole entry, looked up): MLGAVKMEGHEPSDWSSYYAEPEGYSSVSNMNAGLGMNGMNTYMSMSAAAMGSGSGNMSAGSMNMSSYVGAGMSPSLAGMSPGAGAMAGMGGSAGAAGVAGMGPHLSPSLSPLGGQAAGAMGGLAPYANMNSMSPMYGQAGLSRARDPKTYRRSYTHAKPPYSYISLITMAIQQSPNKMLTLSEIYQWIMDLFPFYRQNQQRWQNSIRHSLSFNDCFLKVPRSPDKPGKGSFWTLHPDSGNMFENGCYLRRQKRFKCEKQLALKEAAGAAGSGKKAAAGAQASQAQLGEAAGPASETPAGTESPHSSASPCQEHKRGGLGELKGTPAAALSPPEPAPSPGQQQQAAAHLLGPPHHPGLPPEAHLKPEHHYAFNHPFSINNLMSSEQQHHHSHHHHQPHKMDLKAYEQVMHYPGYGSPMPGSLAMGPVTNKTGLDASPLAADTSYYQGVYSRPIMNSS
Sequence of Transcription factor E2F1 (Homo sapiens) (Q01094 whole entry, looked up): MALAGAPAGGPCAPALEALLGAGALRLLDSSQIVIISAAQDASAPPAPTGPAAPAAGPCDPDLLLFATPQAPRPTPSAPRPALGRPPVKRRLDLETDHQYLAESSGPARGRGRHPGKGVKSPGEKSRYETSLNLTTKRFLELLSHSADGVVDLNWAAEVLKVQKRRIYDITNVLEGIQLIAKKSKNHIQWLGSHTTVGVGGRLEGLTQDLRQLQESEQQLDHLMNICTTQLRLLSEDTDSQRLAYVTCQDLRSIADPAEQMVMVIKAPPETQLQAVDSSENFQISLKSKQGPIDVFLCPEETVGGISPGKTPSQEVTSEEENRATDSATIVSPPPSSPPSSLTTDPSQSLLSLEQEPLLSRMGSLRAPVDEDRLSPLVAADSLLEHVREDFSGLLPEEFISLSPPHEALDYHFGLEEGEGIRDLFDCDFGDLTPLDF
Sequence of Retinoic acid receptor alpha (Homo sapiens) (P10276 whole entry, looked up): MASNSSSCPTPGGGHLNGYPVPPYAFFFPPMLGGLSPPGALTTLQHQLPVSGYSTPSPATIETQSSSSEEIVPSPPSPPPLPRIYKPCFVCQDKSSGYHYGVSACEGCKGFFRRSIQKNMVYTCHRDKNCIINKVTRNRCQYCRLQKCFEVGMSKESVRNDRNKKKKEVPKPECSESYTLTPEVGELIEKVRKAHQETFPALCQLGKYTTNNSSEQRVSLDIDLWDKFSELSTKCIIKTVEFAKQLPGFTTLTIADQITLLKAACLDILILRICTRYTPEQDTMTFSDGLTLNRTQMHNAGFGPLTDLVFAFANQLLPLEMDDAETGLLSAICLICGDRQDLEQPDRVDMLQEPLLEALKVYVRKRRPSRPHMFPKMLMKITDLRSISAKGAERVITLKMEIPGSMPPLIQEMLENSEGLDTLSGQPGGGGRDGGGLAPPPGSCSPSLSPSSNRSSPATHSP
Sequence of Aryl hydrocarbon receptor (Homo sapiens) (P35869 whole entry, looked up): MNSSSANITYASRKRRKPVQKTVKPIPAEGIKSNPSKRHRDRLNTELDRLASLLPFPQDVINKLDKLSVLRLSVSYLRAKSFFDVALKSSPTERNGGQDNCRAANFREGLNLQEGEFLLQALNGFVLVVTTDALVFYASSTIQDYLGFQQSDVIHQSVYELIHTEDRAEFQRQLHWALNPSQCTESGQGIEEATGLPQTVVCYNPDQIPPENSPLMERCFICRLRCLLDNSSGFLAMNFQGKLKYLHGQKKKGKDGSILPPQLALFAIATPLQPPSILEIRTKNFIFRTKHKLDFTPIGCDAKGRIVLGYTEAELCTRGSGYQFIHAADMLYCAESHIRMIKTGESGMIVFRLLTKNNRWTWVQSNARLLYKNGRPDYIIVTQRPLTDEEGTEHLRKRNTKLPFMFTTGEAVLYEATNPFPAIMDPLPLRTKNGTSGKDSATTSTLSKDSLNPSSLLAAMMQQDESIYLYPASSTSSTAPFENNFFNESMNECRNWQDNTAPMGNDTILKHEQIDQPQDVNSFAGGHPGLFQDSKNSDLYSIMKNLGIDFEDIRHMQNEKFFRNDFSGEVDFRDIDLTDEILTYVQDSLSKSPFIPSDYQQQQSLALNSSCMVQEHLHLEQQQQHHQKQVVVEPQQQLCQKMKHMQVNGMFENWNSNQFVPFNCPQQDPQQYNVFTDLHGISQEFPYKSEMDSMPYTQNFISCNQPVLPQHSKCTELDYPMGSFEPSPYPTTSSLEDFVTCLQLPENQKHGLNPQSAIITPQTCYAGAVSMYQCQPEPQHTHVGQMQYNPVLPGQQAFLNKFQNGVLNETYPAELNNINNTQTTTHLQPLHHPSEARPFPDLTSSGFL
Sequence of CCAAT/enhancer-binding protein beta (Homo sapiens) (P17676 whole entry, looked up): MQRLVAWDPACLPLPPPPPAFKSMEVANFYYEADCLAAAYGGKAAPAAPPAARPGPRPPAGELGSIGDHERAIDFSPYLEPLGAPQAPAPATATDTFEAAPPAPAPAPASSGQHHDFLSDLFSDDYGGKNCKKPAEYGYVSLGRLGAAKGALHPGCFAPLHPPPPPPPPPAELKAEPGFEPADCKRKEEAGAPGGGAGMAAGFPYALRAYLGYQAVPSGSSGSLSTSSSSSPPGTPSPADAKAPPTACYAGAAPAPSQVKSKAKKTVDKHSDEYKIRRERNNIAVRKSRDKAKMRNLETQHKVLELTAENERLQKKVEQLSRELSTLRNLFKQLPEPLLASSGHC

With `c1ccc(C2CO2)cc1` (centres undefined), the compound was classed as inactive in [1], in [2], in assay [3], in assay [4], in assay [5] and in assay [6]. Further, the outcome in assay [7], in assay [8], in [9], in assay [10], in assay [11] and in assay [12] was inactive. In addition, the call in [13], in assay [14], in assay [15] and in assay [16] was inactive.

One may read the AC50 as the concentration at which the activity in the assay is half-maximal. As to `[As]#[In]`, the result in assay [1], in [3], in assay [4], in assay [17], in assay [18] and in [6] was inactive. The compound was classed as inactive in assay [19], in [7], in assay [8], in assay [9], in assay [10] and in [11]. Further, the result in assay [12], in [13], in assay [14], in assay [15] and in assay [16] was inactive. Further, the AC50 in [5] is 65 µM (active).

Turning to `Cc1ccc(N)c(N)c1`, the outcome in [1], in assay [2], in assay [4], in [6], in assay [19] and in assay [7] was inactive. The outcome in [8], in assay [9], in assay [11], in assay [12], in assay [13] and in assay [14] was inactive. The compound was called inactive in [15] and in assay [16]. The AC50 in assay [3] is 33.3 µM (active); in [17], 27.5 µM (active); in assay [10], 28.3 µM (active).

Regarding `CC(C)(O)c1cnn2c(-c3ccc(F)c(-c4c(F)cccc4C#N)c3)cnc2n1`, the AC50 in assay [1] is 40 µM (active); in [4], 27.5 µM (active); in [17] it was 67.1 µM (active); in assay [10], 2.13 µM (active). Also, the compound was classed as inactive in assay [3], in assay [5], in [18], in assay [6], in [19] and in assay [7]. For the same compound, the result in assay [8], in assay [9], in assay [11], in assay [12], in assay [13] and in assay [14] was inactive. Moreover, the compound was classed as inactive in [15] and in assay [16].
